# Results from ChEMBL document CHEMBL2218924, “A broad activity screen in support of a chemogenomic map for kinase signalling research and drug discovery” (Biochem J, 2013).
# Tests used:
# [1] = biological target: Protein kinase C eta type (Homo sapiens) (UniProt P24723); conditions: at 10 µM
# [2] = biological target: Protein kinase C theta type (Homo sapiens) (UniProt Q04759); conditions: at 1 µM
# [3] = biological target: Protein kinase C theta type (Homo sapiens) (UniProt Q04759); conditions: at 10 µM
# [4] = biological target: T1, Serine/threonine-protein kinase D1 (Homo sapiens) (UniProt Q15139); conditions: at 10 µM
# T1 sequence (whole entry): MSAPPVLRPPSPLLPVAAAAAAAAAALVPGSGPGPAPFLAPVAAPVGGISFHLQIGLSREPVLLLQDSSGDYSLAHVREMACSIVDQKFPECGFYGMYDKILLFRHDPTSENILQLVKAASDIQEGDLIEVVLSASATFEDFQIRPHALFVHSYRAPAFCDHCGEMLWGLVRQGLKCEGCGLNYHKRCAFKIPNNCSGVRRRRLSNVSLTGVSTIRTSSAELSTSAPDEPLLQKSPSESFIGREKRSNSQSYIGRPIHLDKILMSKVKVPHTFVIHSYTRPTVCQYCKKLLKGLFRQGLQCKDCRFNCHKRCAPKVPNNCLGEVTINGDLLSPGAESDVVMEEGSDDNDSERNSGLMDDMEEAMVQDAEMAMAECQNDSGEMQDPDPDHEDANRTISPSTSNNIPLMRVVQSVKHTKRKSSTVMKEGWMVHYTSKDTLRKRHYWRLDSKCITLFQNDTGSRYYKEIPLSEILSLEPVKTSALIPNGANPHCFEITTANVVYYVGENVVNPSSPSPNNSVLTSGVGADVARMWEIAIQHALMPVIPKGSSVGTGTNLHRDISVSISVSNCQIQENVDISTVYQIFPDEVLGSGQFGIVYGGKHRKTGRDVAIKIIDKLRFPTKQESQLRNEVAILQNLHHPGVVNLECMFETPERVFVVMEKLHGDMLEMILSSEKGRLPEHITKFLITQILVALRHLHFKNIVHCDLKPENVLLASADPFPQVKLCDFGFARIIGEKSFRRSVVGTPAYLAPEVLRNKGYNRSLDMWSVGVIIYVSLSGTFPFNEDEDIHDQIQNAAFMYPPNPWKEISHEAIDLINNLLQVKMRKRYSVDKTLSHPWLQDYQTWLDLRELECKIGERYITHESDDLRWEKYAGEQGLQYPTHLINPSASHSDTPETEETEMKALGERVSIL
# [5] = biological target: T2, Serine/threonine-protein kinase D2 (Homo sapiens) (UniProt Q9BZL6); conditions: at 1 µM
# T2 sequence (whole entry): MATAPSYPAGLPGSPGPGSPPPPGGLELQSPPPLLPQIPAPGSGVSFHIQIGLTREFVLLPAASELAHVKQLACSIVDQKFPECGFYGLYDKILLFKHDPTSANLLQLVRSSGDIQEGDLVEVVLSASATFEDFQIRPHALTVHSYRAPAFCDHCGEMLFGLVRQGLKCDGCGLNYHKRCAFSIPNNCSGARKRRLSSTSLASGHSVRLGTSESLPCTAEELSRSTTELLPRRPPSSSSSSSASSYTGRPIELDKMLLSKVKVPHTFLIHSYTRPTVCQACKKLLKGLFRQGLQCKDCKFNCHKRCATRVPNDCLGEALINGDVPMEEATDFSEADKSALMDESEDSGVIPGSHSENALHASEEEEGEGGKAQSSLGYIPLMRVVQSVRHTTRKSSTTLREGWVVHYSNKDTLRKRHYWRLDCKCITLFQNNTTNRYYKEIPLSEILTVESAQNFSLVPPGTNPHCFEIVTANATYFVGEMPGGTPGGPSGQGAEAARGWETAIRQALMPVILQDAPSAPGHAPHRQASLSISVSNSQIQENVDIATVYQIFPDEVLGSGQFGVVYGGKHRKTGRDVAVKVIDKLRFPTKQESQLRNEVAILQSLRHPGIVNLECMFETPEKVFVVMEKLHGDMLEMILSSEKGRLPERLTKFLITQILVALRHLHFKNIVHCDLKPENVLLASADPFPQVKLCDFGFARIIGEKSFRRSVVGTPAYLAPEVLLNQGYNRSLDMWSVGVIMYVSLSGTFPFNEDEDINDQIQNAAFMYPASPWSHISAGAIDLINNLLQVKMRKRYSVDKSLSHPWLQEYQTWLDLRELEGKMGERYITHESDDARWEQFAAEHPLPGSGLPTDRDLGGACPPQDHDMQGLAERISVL
# [6] = biological target: T2, Serine/threonine-protein kinase D2 (Homo sapiens); conditions: at 10 µM
# [7] = biological target: T3, cGMP-dependent protein kinase 1 (Homo sapiens) (UniProt Q13976); conditions: at 1 µM
# T3 sequence (whole entry): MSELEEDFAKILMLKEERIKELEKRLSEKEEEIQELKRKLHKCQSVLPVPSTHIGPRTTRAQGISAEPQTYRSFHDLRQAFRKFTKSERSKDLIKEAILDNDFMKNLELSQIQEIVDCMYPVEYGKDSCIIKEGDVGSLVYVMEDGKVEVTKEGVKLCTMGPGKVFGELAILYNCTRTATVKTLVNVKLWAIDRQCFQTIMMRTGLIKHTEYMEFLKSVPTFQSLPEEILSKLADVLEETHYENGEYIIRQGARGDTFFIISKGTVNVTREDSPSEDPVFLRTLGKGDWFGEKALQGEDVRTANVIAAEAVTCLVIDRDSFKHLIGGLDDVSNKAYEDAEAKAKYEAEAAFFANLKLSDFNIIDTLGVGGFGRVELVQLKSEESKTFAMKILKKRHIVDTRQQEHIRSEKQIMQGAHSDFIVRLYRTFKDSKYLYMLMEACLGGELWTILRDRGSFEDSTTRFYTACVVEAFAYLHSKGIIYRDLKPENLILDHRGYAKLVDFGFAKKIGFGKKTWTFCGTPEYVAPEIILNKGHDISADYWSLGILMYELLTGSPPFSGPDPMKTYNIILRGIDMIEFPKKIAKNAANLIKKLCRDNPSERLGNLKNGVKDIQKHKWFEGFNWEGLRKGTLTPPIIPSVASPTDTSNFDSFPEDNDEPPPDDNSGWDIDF
# [8] = biological target: T3, cGMP-dependent protein kinase 1 (Homo sapiens); conditions: at 10 µM
# [9] = biological target: T3, cGMP-dependent protein kinase 1 (Homo sapiens); conditions: at 1 µM; remark: listed apart in the source
# [10] = biological target: T3, cGMP-dependent protein kinase 1 (Homo sapiens); conditions: at 10 µM; remark: listed apart in the source
# [11] = biological target: T4, MAP kinase-activated protein kinase 5 (Homo sapiens) (UniProt Q8IW41); conditions: at 1 µM
# T4 sequence (whole entry): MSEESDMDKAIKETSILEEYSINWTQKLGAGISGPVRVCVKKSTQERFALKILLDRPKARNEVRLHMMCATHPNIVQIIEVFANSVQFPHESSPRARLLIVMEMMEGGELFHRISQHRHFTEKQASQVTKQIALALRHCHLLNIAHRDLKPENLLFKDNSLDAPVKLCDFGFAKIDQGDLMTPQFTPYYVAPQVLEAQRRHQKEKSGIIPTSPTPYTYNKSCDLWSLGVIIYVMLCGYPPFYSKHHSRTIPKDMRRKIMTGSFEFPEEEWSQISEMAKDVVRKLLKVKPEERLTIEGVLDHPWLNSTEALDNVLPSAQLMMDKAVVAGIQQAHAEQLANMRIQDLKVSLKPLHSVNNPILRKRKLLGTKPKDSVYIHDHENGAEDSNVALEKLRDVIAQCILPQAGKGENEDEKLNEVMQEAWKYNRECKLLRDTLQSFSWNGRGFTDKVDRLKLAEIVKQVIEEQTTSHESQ
# [12] = biological target: T4, MAP kinase-activated protein kinase 5 (Homo sapiens); conditions: at 10 µM
# [13] = biological target: Serine/threonine-protein kinase N2 (Homo sapiens) (UniProt Q16513); conditions: at 1 µM
# Sequence of Serine/threonine-protein kinase N2 (Homo sapiens) (Q16513 whole entry, looked up): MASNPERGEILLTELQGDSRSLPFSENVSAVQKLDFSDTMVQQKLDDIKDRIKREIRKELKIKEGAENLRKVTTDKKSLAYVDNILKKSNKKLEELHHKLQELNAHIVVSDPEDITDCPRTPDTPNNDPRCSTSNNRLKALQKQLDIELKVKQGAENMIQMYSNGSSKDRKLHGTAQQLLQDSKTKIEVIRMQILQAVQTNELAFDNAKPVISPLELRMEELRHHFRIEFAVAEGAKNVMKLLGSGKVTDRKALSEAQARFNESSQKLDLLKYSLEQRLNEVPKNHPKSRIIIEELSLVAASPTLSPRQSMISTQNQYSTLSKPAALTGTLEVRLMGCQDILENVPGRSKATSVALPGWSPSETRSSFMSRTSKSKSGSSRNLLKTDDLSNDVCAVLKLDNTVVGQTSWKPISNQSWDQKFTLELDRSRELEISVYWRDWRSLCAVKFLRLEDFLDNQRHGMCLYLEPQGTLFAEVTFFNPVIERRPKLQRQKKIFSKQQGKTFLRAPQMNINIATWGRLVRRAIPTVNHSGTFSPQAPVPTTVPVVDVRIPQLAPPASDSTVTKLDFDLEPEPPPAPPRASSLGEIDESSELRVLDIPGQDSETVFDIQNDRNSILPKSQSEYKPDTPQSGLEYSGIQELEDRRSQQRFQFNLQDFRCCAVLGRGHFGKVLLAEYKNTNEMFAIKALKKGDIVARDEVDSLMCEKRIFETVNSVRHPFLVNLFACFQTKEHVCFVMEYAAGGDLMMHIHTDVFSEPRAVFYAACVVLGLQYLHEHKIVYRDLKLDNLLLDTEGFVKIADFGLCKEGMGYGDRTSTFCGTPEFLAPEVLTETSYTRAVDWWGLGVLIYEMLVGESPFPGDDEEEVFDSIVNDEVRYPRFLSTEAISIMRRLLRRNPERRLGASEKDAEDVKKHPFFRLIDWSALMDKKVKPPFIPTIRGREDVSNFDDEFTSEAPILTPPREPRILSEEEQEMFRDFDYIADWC
# [14] = biological target: Serine/threonine-protein kinase N2 (Homo sapiens) (UniProt Q16513); conditions: at 10 µM
# [15] = biological target: Tyrosine-protein kinase FRK (Homo sapiens) (UniProt P42685); conditions: at 1 µM
# Sequence of Tyrosine-protein kinase FRK (Homo sapiens) (P42685 whole entry): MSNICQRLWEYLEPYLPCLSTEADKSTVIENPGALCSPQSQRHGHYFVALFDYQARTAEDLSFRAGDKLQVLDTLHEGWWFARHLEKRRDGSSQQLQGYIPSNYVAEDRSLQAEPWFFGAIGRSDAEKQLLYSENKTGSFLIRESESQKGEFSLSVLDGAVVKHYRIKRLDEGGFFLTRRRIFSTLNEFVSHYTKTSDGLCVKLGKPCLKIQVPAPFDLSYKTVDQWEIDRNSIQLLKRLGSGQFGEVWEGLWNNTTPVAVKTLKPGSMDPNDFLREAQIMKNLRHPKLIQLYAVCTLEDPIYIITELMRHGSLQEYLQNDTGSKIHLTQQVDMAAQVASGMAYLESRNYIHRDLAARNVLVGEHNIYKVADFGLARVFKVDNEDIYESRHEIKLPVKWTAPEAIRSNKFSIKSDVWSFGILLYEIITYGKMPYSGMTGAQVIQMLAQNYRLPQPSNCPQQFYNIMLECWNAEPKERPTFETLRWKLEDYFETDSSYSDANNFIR
# [16] = biological target: Tyrosine-protein kinase FRK (Homo sapiens) (UniProt P42685); conditions: at 10 µM
# [17] = biological target: T5, Protein kinase C iota type (Homo sapiens) (UniProt P41743); conditions: at 1 µM
# T5 sequence (whole entry): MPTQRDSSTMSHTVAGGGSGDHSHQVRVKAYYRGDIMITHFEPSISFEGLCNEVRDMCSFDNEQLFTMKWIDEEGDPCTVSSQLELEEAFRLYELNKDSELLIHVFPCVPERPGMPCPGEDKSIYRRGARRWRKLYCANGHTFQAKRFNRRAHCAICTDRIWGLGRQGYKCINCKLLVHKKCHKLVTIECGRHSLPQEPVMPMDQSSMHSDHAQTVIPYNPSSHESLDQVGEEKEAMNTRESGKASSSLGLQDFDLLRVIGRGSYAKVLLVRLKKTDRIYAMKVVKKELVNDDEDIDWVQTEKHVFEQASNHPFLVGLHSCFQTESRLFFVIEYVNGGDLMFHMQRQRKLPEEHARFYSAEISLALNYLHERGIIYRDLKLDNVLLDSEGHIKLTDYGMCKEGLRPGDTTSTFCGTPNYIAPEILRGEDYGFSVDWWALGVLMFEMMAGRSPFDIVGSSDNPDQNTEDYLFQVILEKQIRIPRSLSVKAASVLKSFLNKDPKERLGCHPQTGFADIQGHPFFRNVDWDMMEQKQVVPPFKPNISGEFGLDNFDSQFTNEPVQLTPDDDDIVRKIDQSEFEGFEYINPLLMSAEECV
# [18] = biological target: T5, Protein kinase C iota type (Homo sapiens); conditions: at 10 µM
# [19] = biological target: T1, Serine/threonine-protein kinase D1 (Homo sapiens); conditions: at 1 µM
# [20] = biological target: Protein kinase C eta type (Homo sapiens) (UniProt P24723); conditions: at 1 µM
# Sequence of Protein kinase C eta type (Homo sapiens) (P24723 whole entry): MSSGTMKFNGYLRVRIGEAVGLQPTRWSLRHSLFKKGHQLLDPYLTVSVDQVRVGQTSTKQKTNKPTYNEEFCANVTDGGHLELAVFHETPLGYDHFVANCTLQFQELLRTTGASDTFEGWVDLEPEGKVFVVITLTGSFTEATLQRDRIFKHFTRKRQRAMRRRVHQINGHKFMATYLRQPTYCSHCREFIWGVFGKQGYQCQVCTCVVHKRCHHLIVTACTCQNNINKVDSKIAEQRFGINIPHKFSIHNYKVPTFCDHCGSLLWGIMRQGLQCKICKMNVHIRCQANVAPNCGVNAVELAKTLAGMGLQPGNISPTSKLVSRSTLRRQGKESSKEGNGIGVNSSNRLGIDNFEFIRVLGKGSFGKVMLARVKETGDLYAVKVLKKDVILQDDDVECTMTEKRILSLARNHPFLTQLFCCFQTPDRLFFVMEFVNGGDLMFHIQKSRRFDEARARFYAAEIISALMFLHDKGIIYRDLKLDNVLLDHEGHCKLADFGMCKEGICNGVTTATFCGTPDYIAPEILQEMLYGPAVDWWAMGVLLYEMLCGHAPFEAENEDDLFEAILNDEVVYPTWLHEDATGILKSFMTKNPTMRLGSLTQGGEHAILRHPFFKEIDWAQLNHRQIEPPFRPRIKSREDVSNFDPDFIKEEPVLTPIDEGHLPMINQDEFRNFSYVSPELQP
# Sequence of Protein kinase C theta type (Homo sapiens) (Q04759 whole entry, looked up): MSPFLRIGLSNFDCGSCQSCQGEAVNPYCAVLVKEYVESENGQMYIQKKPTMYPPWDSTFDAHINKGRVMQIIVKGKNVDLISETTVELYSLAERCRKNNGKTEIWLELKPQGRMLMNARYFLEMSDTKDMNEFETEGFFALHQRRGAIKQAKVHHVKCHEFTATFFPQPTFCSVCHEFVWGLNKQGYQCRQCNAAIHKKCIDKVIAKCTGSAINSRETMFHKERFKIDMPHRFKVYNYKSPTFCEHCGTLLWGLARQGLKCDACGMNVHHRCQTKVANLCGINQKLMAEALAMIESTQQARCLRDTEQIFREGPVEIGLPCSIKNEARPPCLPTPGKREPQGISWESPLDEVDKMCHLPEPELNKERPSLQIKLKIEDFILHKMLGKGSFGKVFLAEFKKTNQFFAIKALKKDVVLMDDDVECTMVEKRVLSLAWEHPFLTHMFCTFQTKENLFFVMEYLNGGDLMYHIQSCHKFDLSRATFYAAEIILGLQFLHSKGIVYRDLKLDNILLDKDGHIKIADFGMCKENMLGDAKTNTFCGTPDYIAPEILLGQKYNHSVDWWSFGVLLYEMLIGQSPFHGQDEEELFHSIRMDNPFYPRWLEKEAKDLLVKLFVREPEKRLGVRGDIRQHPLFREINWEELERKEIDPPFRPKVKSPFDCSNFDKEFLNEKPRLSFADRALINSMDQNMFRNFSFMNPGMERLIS
smiles,measurement,setting,value
O=C(NC(NC(=S)Nc1ccc(F)c([N+](=O)[O-])c1)C(Cl)(Cl)Cl)C(c1ccccc1)c1ccccc1 (stereo not drawn),residual activity,[1],90%
same,residual activity,[2],97%
same,residual activity,[3],104%
same,residual activity,[4],88%
same,residual activity,[5],100%
same,residual activity,[6],100%
same,residual activity,[7],96%
same,residual activity,[8],92%
same,residual activity,[9],97%
same,residual activity,[10],73%
same,residual activity,[11],87%
same,residual activity,[12],49%
same,residual activity,[13],94%
same,residual activity,[14],102%
same,residual activity,[15],71%
same,residual activity,[16],47%
COc1ccc(CNC(=O)Nc2ncc([N+](=O)[O-])s2)cc1,residual activity,[17],110% (inactive)
same,residual activity,[18],110%
same,residual activity,[14],81%
CC(C)N(CCC(=O)c1ccc2ccccc2c1)Cc1ccccc1,residual activity,[1],76%
same,residual activity,[17],77% (inactive)
same,residual activity,[18],72%
same,residual activity,[19],74%
same,residual activity,[4],84%
same,residual activity,[11],82%
same,residual activity,[12],72%
CCN1/C(=C/C(C)=O)Sc2ccc(OC)cc21,residual activity,[19],59%
same,residual activity,[4],18%
same,residual activity,[6],70%
O=c1cc(N2CCOCC2)oc2c(-c3ccccc3)cccc12,residual activity,[1],66%
same,residual activity,[18],63%
same,residual activity,[9],80%
same,residual activity,[10],81%
O=C(Nc1ccc(Cl)cc1)c1ccccc1NCc1ccncc1,residual activity,[11],60%
same,residual activity,[12],51%
same,residual activity,[15],19%
same,residual activity,[16],1%
Cn1c2ccccc2c2c3c(c4c5ccccc5n(CCC#N)c4c21)CNC3=O,residual activity,[20],72%
same,residual activity,[1],60%
same,residual activity,[19],5%
same,residual activity,[4],12%
same,residual activity,[13],11%
same,residual activity,[14],10%
same,residual activity,[15],42%
same,residual activity,[16],33%
CCOC(=O)c1c(C)[nH]c(/C=C2\C(=O)Nc3ccccc32)c1C,residual activity,[11],88%
same,residual activity,[12],81%
O=C(c1cc2cc(O)ccc2[nH]1)c1cc2cc(O)ccc2[nH]1,residual activity,[1],77%
same,residual activity,[2],83%
same,residual activity,[3],67%
same,residual activity,[19],80%
same,residual activity,[4],23%
same,residual activity,[11],71%
same,residual activity,[12],40%
same,residual activity,[13],72%
same,residual activity,[14],39%
same,residual activity,[15],37%
same,residual activity,[16],7%
CCN(CC)CCNC(=O)c1c(C)[nH]c(/C=C2\C(=O)Nc3ccc(Cl)cc32)c1C,residual activity,[19],38%
same,residual activity,[4],4%
same,residual activity,[5],73%
same,residual activity,[6],16%
same,residual activity,[11],97%
same,residual activity,[12],49%
same,residual activity,[13],52%
same,residual activity,[14],18%
same,residual activity,[15],31%
same,residual activity,[16],1%
